{"source": "PubChem BioAssay AID602250", "about": "(The Scripps Research Institute Molecular Screening Center, 2012)", "note": "Out of some 360,000 compounds screened, about 2,200 (0.61%) were called active. The entries come from a sample that favours actives as a whole. Unmarked numbers belong to inactive results.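 How the source made its calls: active means inhibition above a per-plate cutoff, the plate's mean sample inhibition plus 3 SD (cut at about 24% in these data); inactive means the rest.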", "data": [{"test": "calcium signal blockers in parental CHO-K1 cells – cell-based, Fluo-8 calcium fluorescence, full deck, 1536-well, counter-screen for M1 antagonist project, primary screen (AID 602250);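 further: 0% = DMSO plus EC80 ATP and 100% = DMSO alone without ATP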", "conditions": "ATP-induced calcium, Fluo-8 fluorescence, at 3 µM, active compounds read high", "values": [{"smiles": "O=C(CN1C(=O)NC2(CCCC2)C1=O)NCC1CCCO1", "note": "(centres undefined)", "inhibition": "-10.5%"}, {"smiles": "CN(Cc1ccc(F)cc1)C(=O)COc1ccc2ccccc2c1", "inhibition": "-15.2%"}, {"smiles": "O=C1OC(Cc2ccccc2)C(c2ccccc2)C1=O", "note": "(centres undefined)", "inhibition": "-2.69%"}, {"smiles": "O=C(COC(=O)CCCSc1nc2ccccc2[nH]1)Nc1ccc(Oc2ccccc2)cc1", "inhibition": "0.31%"}, {"smiles": "Cn1nccc1C(=O)NC1CCCc2c1cnn2-c1ccc(F)cc1F", "note": "(centres undefined)", "inhibition": "28.7% (active)"}, {"smiles": "CC1(C)C2CCC13CS(=O)(=O)NC3C2", "note": "(centres undefined)", "inhibition": "-9.03%"}, {"smiles": "CCCS(=O)(=O)NC(=O)C1(C)CCCN(C(=O)c2cccs2)C1", "note": "(centres undefined)", "inhibition": "-9.34%"}, {"smiles": "O=C(O)CCCCCCCCc1cn(CN2C(=O)c3ccccc3C2=O)nn1", "inhibition": "12.6%"}, {"smiles": "CN(C)S(=O)(=O)c1ccc(C(=O)NCCN=C2NS(=O)(=O)c3ccccc32)cc1", "inhibition": "-3.13%"}, {"smiles": "Cc1cc(NC(=O)CCS(=O)(=O)c2ccc(F)cc2)no1", "inhibition": "-0.17%"}, {"smiles": "CC(=O)N1CCCc2cc(S(=O)(=O)N3CCCC(C(=O)N4CCN(c5cccc(Cl)c5)CC4)C3)ccc21", "note": "(centres undefined)", "inhibition": "30.4% (active)"}, {"smiles": "CCOC(=O)c1cc2occc2n1CC(=O)NC1CCC(C)CC1", "note": "(centres undefined)", "inhibition": "-7.77%"}, {"smiles": "CC(=O)Nc1cccc(/C(C)=N/NC(=O)c2c(-c3ccccc3Cl)noc2C)c1", "inhibition": "10.5%"}, {"smiles": "CCCCCCCCn1c2c(c(=N)c3c1CCC3)CCCC2", "inhibition": "32.5% (active)"}, {"smiles": "COc1ccc(CCNC(=O)Cc2ccc(C)cc2)cc1OC", "inhibition": "8.59%"}, {"smiles": "Cc1nn(Cc2ccc(Cl)c(Cl)c2)c(C)c1NC(=O)c1cc(C2CC2)on1", "inhibition": "-3.24%"}, {"smiles": "COc1ccc(-c2nn(C)c(=O)c3ccccc23)cc1CNC(=O)C1CCCCC1", "inhibition": "3.7%"}, {"smiles": "COc1ccc(-c2nn(C)c(=O)c3ccccc23)cc1NC(=O)COc1ccccc1", "inhibition": "23.8% (active)"}, {"smiles": "CCCCOc1ccc(N(CC(=O)NC(C)C)C(=O)CCC(=O)Nc2ccccn2)cc1", "inhibition": "23.1%"}, {"smiles": "CN(C(=O)CSc1nnc(-c2n[nH]c3ccccc23)o1)c1ccccc1", "inhibition": "-5.61%"}, {"smiles": "O=C(CCS(=O)(=O)Cc1ccccc1)Nc1ccc2c(c1)OCCO2", "inhibition": "-8.23%"}, {"smiles": "COc1cc([N+](=O)[O-])ccc1NC(=O)COC(=O)CCOc1ccc(C)cc1", "inhibition": "-5.41%"}, {"smiles": "COCc1[nH][nH]c(=O)c1C=Nc1ccc(F)cc1F", "inhibition": "3.8%"}, {"smiles": "CC(C)N1CCc2c(sc(NC(=O)Cc3ccccc3)c2C#N)C1", "inhibition": "24.7% (active)"}, {"smiles": "CCOC(=O)COc1cc(OCC(=O)OCC)c2c(=O)cc(-c3ccccc3)oc2c1", "inhibition": "-13.4%"}, {"smiles": "Cc1ccc(N(CCC(=O)O)S(=O)(=O)c2cccc(C(F)(F)F)c2)cc1", "inhibition": "3.61%"}, {"smiles": "N#Cc1cc([N+](=O)[O-])ccc1NCC1CCCO1", "note": "(centres undefined)", "inhibition": "-8.37%"}, {"smiles": "COc1cc(OC)nc(N/N=C(\\c2ccccc2)c2ccncc2)n1", "inhibition": "-9.28%"}, {"smiles": "CCCCC(=O)NCc1ccc(F)cc1", "inhibition": "-1.22%"}, {"smiles": "CCCc1nc2ccccc2c(C(=O)OCc2nnc(-c3cc(OC)c(OC)c(OC)c3)o2)c1CC", "inhibition": "1.5%"}, {"smiles": "COc1ccc(C(=O)NC2CCCc3c2cnn3-c2cccc(C)c2C)c(OC)n1", "note": "(centres undefined)", "inhibition": "19.6%"}, {"smiles": "CN(N)c1nc(N2CCCC2)nc(N2CCCC2)n1", "inhibition": "25.6% (active)"}, {"smiles": "Cc1cccc2cc3c(N)c(C(=O)N4CCCc5ccccc54)sc3nc12", "inhibition": "13.5%"}, {"smiles": "FC(F)(F)COc1nc(N2CCCCC2)nc(N2CCNCC2)n1", "inhibition": "-9.46%"}, {"smiles": "C=CCNC(=S)NNc1ncnc2sc3c(c12)CC(C)(C)OC3", "inhibition": "-3.73%"}, {"smiles": "O=C(CC1Sc2ccccc2NC1=O)NNc1ccc(Cl)c(Cl)c1", "note": "(centres undefined)", "inhibition": "-13.4%"}, {"smiles": "Cc1ccccc1CSCCNC(=O)c1ccc(N(C)S(=O)(=O)c2ccccc2)cc1", "inhibition": "-7.28%"}, {"smiles": "Cc1ccsc1C(=O)NCCc1ccco1", "inhibition": "-8.62%"}, {"smiles": "O[C@H]1C[C@H](c2ccc(Cl)cc2)N(Cc2cccs2)C[C@@H]1n1cc(C2CC2)nn1", "inhibition": "-27.1%"}, {"smiles": "COc1ccc(Cl)cc1NC(=O)Cn1nc(-c2ccc(C)cc2)n(C)c1=S", "inhibition": "-1.73%"}, {"smiles": "FC(F)(F)Oc1ccc(NC(=S)NCc2ccccc2)cc1", "inhibition": "26.5% (active)"}, {"smiles": "CCSc1ncnc2c(C#N)c3n(c12)CCCCC3", "inhibition": "40.4% (active)"}, {"smiles": "N#CC1(Nc2ccc3c4c(cccc24)CC3)CCCCC1", "inhibition": "35.7% (active)"}, {"smiles": "COc1ccc(C)cc1NC(=O)CN1c2cccc3cccc(c23)S1(=O)=O", "inhibition": "-7.85%"}, {"smiles": "CCOC(=O)C1=CCC(c2ccc(F)cc2)N(S(=O)(=O)c2ccc(C)cc2)C1", "note": "(centres undefined)", "inhibition": "31.3% (active)"}, {"smiles": "CCOc1ccc2[nH]c(=O)c(CN(CCCO)C(C)=O)cc2c1", "inhibition": "7.13%"}, {"smiles": "CC(=O)NCCc1ccc(S(=O)(=O)Nc2ccc(C)c(S(=O)(=O)N3CCOCC3)c2)cc1", "inhibition": "11%"}, {"smiles": "CCCC1(C(=O)OCC)NC(c2ccc(N(C)C)cc2)C2C(=O)N(c3ccc4c(c3)OCCO4)C(=O)C21", "note": "(centres undefined)", "inhibition": "-5.19%"}, {"smiles": "CSc1nsc(SCC(=O)Nc2cc(C(=O)O)ccc2C)n1", "inhibition": "-5.18%"}, {"smiles": "O=C(Nc1ccc(Cl)c(Cl)c1)c1ccccc1NC(=O)C1CC=CCC1C(=O)O", "note": "(centres undefined)", "inhibition": "3.94%"}, {"smiles": "Cc1c(C)n(Cc2ccc(Cl)cc2)c2ccc(C(=O)NCCCN3CCOCC3)cc12", "inhibition": "31.3% (active)"}, {"smiles": "CCOC(=O)C1CCN(C(=O)c2ccc3c(=O)n4nc(Nc5ccccc5CC)sc4nc3c2)CC1", "inhibition": "-9.89%"}, {"smiles": "Cc1ccc(S(=O)(=O)N(Cc2ccc(Cl)cc2)c2ccccc2C(=O)NCc2cccnc2)cc1", "inhibition": "22.6%"}, {"smiles": "CC(C)Oc1ccc(CC(=O)NNC(=S)Nc2ccc(Br)cc2)cc1", "inhibition": "-8.93%"}, {"smiles": "C#CCNC(=O)C[C@@H]1C[C@@]2(C(=O)OCC)CCCC=C2N(Cc2ccco2)C1=O", "inhibition": "-0.85%"}, {"smiles": "CSc1nsc(NC(=O)Nc2ccccc2)n1", "inhibition": "28.2% (active)"}, {"smiles": "CN(C)S(=O)(=O)c1cccc(NC(=O)COC(=O)C2(c3ccccc3F)CCCC2)c1", "inhibition": "0.69%"}, {"smiles": "COc1ccccc1OCC(=O)OCc1cc(-c2ccco2)on1", "inhibition": "-11.2%"}, {"smiles": "Cc1cc(=O)n2nc(N3CCCC(C(=O)NCc4ccc(Cl)cc4)C3)sc2n1", "note": "(centres undefined)", "inhibition": "-0.44%"}, {"smiles": "COc1ccccc1CNC(=O)c1cc(-c2cc(Cl)ccc2C)n[nH]1", "inhibition": "-17.7%"}, {"smiles": "COc1cc(Cl)ccc1OCc1cc(C(=O)N2CC[C@@H]3CCCC[C@H]3C2)no1", "inhibition": "30.9% (active)"}, {"smiles": "COc1cccc(CNC(=O)CCC2CCCN(C(=O)c3cc(C)[nH]n3)C2)c1", "note": "(centres undefined)", "inhibition": "-15.8%"}, {"smiles": "CCn1c(=S)[nH]c2cc(S(=O)(=O)N3CCOCC3)ccc21", "inhibition": "-3.41%"}, {"smiles": "COc1cc(C(=O)NCc2ccc3c(c2)cc(C)n3C)cc(OC)c1OC", "inhibition": "19.1%"}, {"smiles": "C/C(=N/OC(=O)c1cccc(C(F)(F)F)c1)c1cnccn1", "inhibition": "-1.12%"}, {"smiles": "O=C(NC1(C(F)(F)F)N=C2SCCN2C1=O)c1ccco1", "note": "(centres undefined)", "inhibition": "23.7% (active)"}, {"smiles": "COc1ccc(CCNc2nc3ccc(C)cc3n3cnnc23)cc1OC", "inhibition": "-5.44%"}, {"smiles": "O=C(NNc1nc(N2CCCC2)nc(N2CCCC2)n1)c1ccccc1", "inhibition": "-8.06%"}, {"smiles": "CC(=O)c1cccc(NC(=O)C2CCCN2S(=O)(=O)c2cccc3nsnc23)c1", "note": "(centres undefined)", "inhibition": "5.27%"}, {"smiles": "Cc1cccn2c(=O)c3cc(C(=O)NCCN4CCOCC4)c(=N)n(Cc4cccnc4)c3nc12", "inhibition": "6.02%"}, {"smiles": "O=C(Nc1cccc(Cl)c1)OCc1ccccn1", "inhibition": "25.6% (active)"}, {"smiles": "O=c1[nH]c(CSc2ccccc2)nc2c1oc1ccccc12", "inhibition": "-8.98%"}, {"smiles": "O=C(O)CCCCc1nc2ccccc2s1", "inhibition": "33.5% (active)"}, {"smiles": "COc1cc(C(=S)NCc2ccccc2)cc(Br)c1O", "inhibition": "-5.75%"}, {"smiles": "CCN(CC(=O)Nc1ccc2c(c1)OCO2)S(=O)(=O)c1ccccc1", "inhibition": "-6.57%"}, {"smiles": "CSc1ccccc1NC(=O)c1ccc2c(c1)CCN2S(C)(=O)=O", "inhibition": "-14.8%"}, {"smiles": "CCCc1ccc(-c2c(C)sc(NC(=O)c3ccnn3C)c2C#N)cc1", "inhibition": "29.1% (active)"}, {"smiles": "CC(=O)N1CCc2c(sc(NC(=O)CCS(=O)(=O)c3ccccc3)c2C#N)C1", "inhibition": "0.29%"}, {"smiles": "O=C(Cc1cccs1)Nc1ccc([N+](=O)[O-])cc1", "inhibition": "23.9% (active)"}, {"smiles": "CN(C)C(CNC(=O)c1cc2ccccc2o1)c1ccccc1", "note": "(centres undefined)", "inhibition": "-1.56%"}, {"smiles": "O=C1CN(C(=O)COC(=O)c2cnc(Cl)c(Cl)c2)c2ccccc2N1", "inhibition": "-25%"}, {"smiles": "COC(=O)c1nc(NC(=O)c2ccc(F)cc2)n[nH]1", "inhibition": "-11.8%"}, {"smiles": "O=S(=O)(Nc1ccccc1Br)c1cccs1", "inhibition": "-11%"}, {"smiles": "CCCC(=O)N1CCC1(C)C(=O)Nc1ccc(-n2cncn2)cc1", "note": "(centres undefined)", "inhibition": "-6.21%"}, {"smiles": "Nc1c(N(Cc2ccco2)C(=O)c2cccc(F)c2)c(=O)[nH]c(=O)n1Cc1ccccc1", "inhibition": "0.73%"}, {"smiles": "Cn1c(=O)c2c(SCC(=O)N3CCOCC3)nc(C3CC3)nc2n(C)c1=O", "inhibition": "-6.78%"}, {"smiles": "NC(=O)c1ccc(NC(=O)COC(=O)C(Cc2ccccc2)NC(=O)c2ccccc2)cc1", "note": "(centres undefined)", "inhibition": "18.1%"}, {"smiles": "CN(CC(=O)Nc1cccc(F)c1)C(=O)C1=COCCO1", "inhibition": "9.82%"}, {"smiles": "O=C(COc1ccc(F)cc1)N(CC1=CCS(=O)(=O)C1)c1ccccc1", "inhibition": "-14.8%"}]}]}
